# FLuc modulator: counter-screen for miR-21 project: firefly luciferase inhibitors or activators. AID 588342. purified FLuc, Km substrates, luminescence inhibition. P08659. actives 6.9% (n = 360,000). Potency, µM (doses to about 57.5 µM), inactives show at the top dose activity change, negative = inhibition, most hits filed as inhibitors;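 note: plate controls were vehicle for no effect and reference inhibitor for full effect; nearly all actives have a fitted effect of over 55% in size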
# Target sequence (P08659 whole entry, looked up): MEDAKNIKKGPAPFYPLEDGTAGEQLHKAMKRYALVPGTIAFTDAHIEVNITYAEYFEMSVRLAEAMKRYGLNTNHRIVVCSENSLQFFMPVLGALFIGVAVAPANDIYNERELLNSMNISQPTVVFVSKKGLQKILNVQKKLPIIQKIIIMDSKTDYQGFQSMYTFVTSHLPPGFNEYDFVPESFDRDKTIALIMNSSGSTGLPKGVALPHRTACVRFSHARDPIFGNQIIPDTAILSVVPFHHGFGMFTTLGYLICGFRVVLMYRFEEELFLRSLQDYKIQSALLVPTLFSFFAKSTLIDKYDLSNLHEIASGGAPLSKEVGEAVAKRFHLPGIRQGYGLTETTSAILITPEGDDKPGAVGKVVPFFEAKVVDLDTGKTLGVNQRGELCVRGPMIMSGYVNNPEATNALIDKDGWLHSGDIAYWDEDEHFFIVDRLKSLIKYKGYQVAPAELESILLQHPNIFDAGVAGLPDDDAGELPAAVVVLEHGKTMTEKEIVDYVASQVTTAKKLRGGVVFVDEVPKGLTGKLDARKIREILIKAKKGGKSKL
#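 Purified P. pyralis luciferase, 10 nM final, with Km-level 10 uM D-luciferin and 10 uM ATP in 50 mM Tris acetate pH 7.5, 10 mM Mg acetate, 0.01% Tween-20, 0.05% BSA; 6-point qHTS titration about 60 µM downward; luminescence read.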
# NPC1 prom act: activators of NPC1 promoter; Huh7 NPC1 promoter luciferase reporter, 24 h; Potency, µM (highest dose often 9.22 µM), without a hit: at the top dose activation, hits mostly activators; actives 2.4% (n = 320,000); AID 485313; note: % of control where 0% means no effect; nearly all actives have a fitted effect of over 60% in size
#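 Stable NPC1-promoter luciferase Huh7 line; cpd (DMSO) 24 h, 37 °C, 5% CO2; Amplite luciferase reagent 10 min RT; luminescence readout. qHTS format.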
# ELG1 repair inh: ELG1-dependent DNA repair inhibition | HEK293T ELG1-luciferase reporter, luminescence, 16 h; DNA damage induced by 5-fluorouridine | Potency, µM (titrated, usually from 46.1 µM), inactives show top-dose activity change, negative = inhibition, actives largely listed as inhibitors | actives 2.3% (n = 330,000); note: % is set by controls: 0 for no effect and ±100 for the full control effect; nearly all actives have a fitted effect of over 55% in size
#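 Step one: seed 2,000 cells per well. Step two: pin-transfer compound or DMSO alongside 5-fluorouridine. Step three: incubate 16 hr, 37 °C, 5% CO2. Step four: add ONE-Glo, wait 30 min, read luminescence.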
# SMN2 splice up: SMN2 splice variant enhancement; Potency, µM (series often up to 46.1 µM), without a hit: top-dose activity change, positive = activation, hits mostly activators; actives 2.8% (n = 210,000); HEK293 SMN2-luciferase splicing reporter, luminescence, 30-36 h; note: % of control where 0% means no effect; nearly all actives have a fitted effect of over 55% in size
#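 HEK293 cells carry an SMN2 minigene-luciferase reporter in which exon 7 inclusion puts luciferase in frame. Cells were seeded at 2000 cells/well, attached for 10-12 hours, then exposed to compounds for 30-36 hours at 37C before ONE-Glo luminescence.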
# Rab9 prom act: activates the Rab9 promoter | Potency, µM (highest dose often 9.22 µM), without a hit: top-dose activation, negative = inhibition, hits mostly activators | AID 485297 | actives 2.8% (n = 320,000) | Huh7 Rab9 promoter-luciferase reporter, luminescence, 24 h; note: % of control where 0% means no effect; nearly all actives have a fitted effect of over 60% in size
#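 Using Huh7 cells stably transfected with Rab9 promoter–luciferase, compounds were incubated 24 h at 37 °C, 5% CO2; luciferase luminescence was read 10 min after reagent addition.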
# ELG1 genotoxic: induces genotoxicity in HEK293T cells with luciferase-tagged ELG1; HEK293T ELG1-luciferase reporter, luminescence, 16 h; Potency, µM (series often up to 46 µM), for inactives: top-dose activity change, positive = activation, usual class: activators; actives 1.3% (n = 330,000); AID 504466; note: % of control where 0% means no effect; nearly all actives have a fitted effect of over 60% in size
#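 16 hr compound incubation (37 °C, 5% CO2) of HEK293T cells carrying luciferase-tagged ELG1; luciferase then measured by ONE-Glo luminescence after 30 min at RT.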
# Numbers without * were called inactive; u = inconclusive; x = no result shown; [ ] = another dose, or the depositor's remark. In the library only some 9.2% were active in any assay of this set; here they are far more common. Calls come from the whole dose curve; as a rule, active = well fitted curve in the direction sought with a large enough effect; inconclusive = small, poorly fitted or top-dose-only effect, or another doubt; inactive = no such curve, though single readings can be large; an effect the other way counts as inactive or inconclusive. Potency is the fitted concentration of half-maximal effect.
SMILES,FLuc modulator,NPC1 prom act,ELG1 repair inh,SMN2 splice up,Rab9 prom act,ELG1 genotoxic
Cn1c(=O)c2c(SCC(=O)N3CCc4ccccc43)nc(-c3cccc(F)c3)nc2n(C)c1=O,0%,x,x,x,x,x
O=C(CCCc1ccccc1)NCCC1=CCCCC1,24µM*,-4%,-3%,-6%,4%,1%
CCOC(=O)c1cc(-c2ccc3c(c2)OCCO3)nc2c1c(C)nn2CCC#N,1%,-5%,6.5µM*,-51%,-7%,3%
CN(C)C/C=C/C(O)(c1ccccc1)c1ccccc1,0%,-1%,u,x,-5%,-2%
O=C(/C=C/c1ccccc1[N+](=O)[O-])NC1CCCC1,-3%,0%,11%,29%,22%,11%
CCOc1ccc(C(=O)NCC(=O)OCC(=O)Nc2nnc(-c3ccccc3)o2)cc1,13µM*,1%,22%,x,3%,3%
CCCN(CC(=O)Nc1ccccc1C)C(=O)c1ccc(=O)n(Cc2ccccc2)n1,3%,-3%,10%,x,-12%,4%
CC(=O)c1ccc(-c2ccc(/C=C(/Sc3n[nH]c(C)n3)C(=O)O)o2)cc1,6µM*,-3%,-1%,x,2%,1%
O=c1ccc(/C=C/c2ccccc2)nn1Cc1ccccc1,-1%,1%,-6%,-17%,1%,-1%
Cc1ccc(S(=O)(=O)N2CCOCC2)cc1C(=O)Nc1ccc2c(c1)OCCO2,1%,-5%,-1%,x,-3%,3%
Cc1ccc(CCNC(=O)c2cccc(NC3=NC4CS(=O)(=O)CC4S3)c2)cc1 (stereo unspecified),u,-3%,13%,x,3%,-1%
Cn1ccnc1SCc1cn2ccccc2n1,17µM*,3.2µM*,u,u,3.2µM*,u
Cc1ccc(NC(=O)COC(=O)C2CCC2)cc1S(=O)(=O)N1CCOCC1,x,x,8%,x,x,3%
Cc1ccc2cccc(OC(=O)/C=C\c3ccccc3)c2n1,6%,-2%,1%,x,-3%,-1%
CC(C)CN1C(=O)c2ccc(NC(=O)c3cccs3)cc2C1=O,9.5µM*,29%,u,21%,u,28%
Nc1ccc(C(=O)Nc2cccc(NC(=O)c3ccc(N)cc3)c2)cc1,11µM*,4%,17%,x,21%,7%
COc1ccc(C(=O)/C=C/c2ccc(OC)cc2OC)c(O)c1,3µM*,u,u,x,u,u
CCOc1ccccc1NS(=O)(=O)c1cn(C)nc1C,1%,0%,-1%,-3%,0%,2%
O=C(COc1ccccc1[N+](=O)[O-])N/N=C/c1ccc(O)c([N+](=O)[O-])c1,u,-4%,u,-25%,-1%,24%
O=C(CSc1nccn1Cc1ccccc1)Nc1ccc2c(c1)OCCO2,13µM*,x,x,x,x,x
Cc1ccc(C(=O)Nc2cccc(C(=O)O)c2)cc1,0.15µM*,u,u,1µM*,u,u
O=C(NCC1CCCN(C(=O)c2cc(Cl)ccc2F)C1)c1ccc(F)cc1 (stereo unspecified),4%,-2%,5%,x,13%,-3%
CCN(CC)C(=O)C1CCCc2c1[nH]c1ccc(Cl)cc21 (stereo unspecified),1%,-5%,u,3.5µM*,16%,-5%
O=C(c1cc(COc2ccc(F)cc2Cl)on1)N1C[C@H]2CC[C@H]1C2,13µM*,u,u,x,2.8µM*,u
CC(C)C[C@H](NC(=O)c1nc[nH]c1C(=O)NCCCCCNC(=O)OC(C)(C)C)C(=O)OC(C)(C)C,8%,1%,u,x,0%,-11%
SMILES,FLuc modulator,NPC1 prom act,ELG1 repair inh,SMN2 splice up,Rab9 prom act,ELG1 genotoxic
CCCCCN(C(=O)CCC(=O)OCc1ccc(Cl)cc1Cl)c1c(N)n(CCCC)c(=O)[nH]c1=O,0%,1%,-17%,x,-1%,-4%
COCCCNC(=O)c1c[nH]c2ccc(S(=O)(=O)N3CCc4ccccc43)cc2c1=O,-13%,-13%,7.3µM*,x,-9%,-9%
Cc1nnsc1C(=O)N/N=C/c1c(F)cccc1Cl,-1%,2%,-3%,2%,12%,1%
COc1cccc(NC(=O)Nc2ccc3snnc3c2)c1,17µM*,x,x,19%,x,x
CCN1CCN(C(=O)C2CCCN(c3ncnc4c3nc3n4CCCCC3)C2)CC1 (stereo unspecified),-3%,-8%,u,x,-2%,0%
CCOC(=O)c1cnn2c(C)cc(-c3ccccc3)nc12,19µM*,u,u,32µM*,3.5µM*,9.2µM*
CC1=NN(C(N)=S)C(=O)C1N=Nc1ccc(F)cc1 (stereo unspecified),11µM*,2.5µM*,u,x,3.5µM*,23µM*
O=C(Nc1ccc2nc3ccccc3nc2c1)c1ccc(Br)cc1,-3%,19%,u,3%,28%,-1%
CN(C)c1ccc(C(=O)/C=C/c2ccccc2)cc1,1.2µM*,4µM*,u,22µM*,3.2µM*,u
C/C(=N\NC(=S)NCc1ccccc1)c1ccccc1,u,1%,u,9%,3%,8%
CCOC(=O)c1cccc(NC(=O)N2CCC(CN3CCCCCC3)CC2)c1,0%,x,x,x,x,x
CSc1ncccc1C(=O)Nc1nc2ccc(S(C)(=O)=O)cc2s1,21µM*,13%,u,9%,28%,4%
COc1cccc(N=Nc2c(=O)[nH]n3c(C)cc(C)nc23)c1,-17%,-2%,-2%,24%,1%,0%
COc1ccc(Cc2nc(-c3cccs3)no2)cc1OC,u,1%,-6%,-24%,-6%,-2%
CCc1ccc(S(=O)(=O)Nc2ccc(-c3nc4cccnc4s3)cc2)s1,u,15%,u,16µM*,u,15µM*
COCC(=O)/C=C1\Sc2ccccc2N1C,-8%,1%,u,16%,0%,16%
COc1ccc2cnn(-c3ccc(OC(F)(F)F)cc3)c(=O)c2c1OC,-12%,20%,u,x,14%,10%
CC(=O)c1ccc(N2CCN(C(=O)c3ccc4c(=O)n(-c5ccccc5)c(=O)[nH]c4c3)CC2)cc1,-4%,-12%,23µM*,-53%,-12%,0%
Cc1ccc(SCc2nc(N)nc(Nc3ccccc3C)n2)cc1C,-16%,0%,14%,2%,1%,1%
CS(=O)(=O)c1ccc(NC(=O)CCN2C(=O)NC3(CCCC3)C2=O)cc1,-2%,-3%,20%,x,-1%,1%
C=CCNC(=O)c1c(Br)cnn1-c1ccc(C)cc1,19µM*,2.5µM*,u,x,2.5µM*,u
S=C(c1ccccc1)N1CCSCC1,-2%,-2%,-6%,x,-1%,-1%
